The full ranking holds about 1,300 sequences; the median of “log fluorescence intensity” is about 8.3, and the highest 2% start at about 12. Shown is part of a subset that was picked to be rich in the highest values.

In this experiment the target is T1, ETS1 (Homo sapiens, UniProt P14921 1-441).
T1 sequence: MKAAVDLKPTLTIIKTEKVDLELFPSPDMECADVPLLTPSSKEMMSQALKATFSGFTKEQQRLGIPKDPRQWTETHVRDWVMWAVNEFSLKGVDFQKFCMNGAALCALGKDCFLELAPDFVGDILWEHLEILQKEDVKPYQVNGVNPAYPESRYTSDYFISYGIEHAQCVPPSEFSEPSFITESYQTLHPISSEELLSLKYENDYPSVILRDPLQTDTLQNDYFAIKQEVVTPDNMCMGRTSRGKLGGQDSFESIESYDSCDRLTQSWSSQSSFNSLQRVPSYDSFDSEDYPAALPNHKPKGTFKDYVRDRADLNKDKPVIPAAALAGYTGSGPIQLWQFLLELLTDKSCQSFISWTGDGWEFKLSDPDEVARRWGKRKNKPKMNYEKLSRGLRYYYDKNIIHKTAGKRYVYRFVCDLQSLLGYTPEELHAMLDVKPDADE
The experiment in a line: custom PBM; custom protein-binding microarray; buffer, salt, pH and temperature not stated; high values mean tight binding. The conditions noted are these: dsDNA, one strand shown.
Regarding “TAAACGGAAGACGGTTGTGGTAGTTCCGGGTATTAAGTCTTGATTCGCTTGACGCTGCTG”, the binding signal is 10.1 log fluorescence intensity.

Turning to “GCTGCTGCGGTGCATACCCCACCGGATGTAACCCCGGTCTTGATTCGCTTGACGCTGCTG”, the binding signal is 10 log fluorescence intensity.

Take “CGGAAGTGTCGTAAACGTCGGATATCCGGTTCTGCTGTCTTGATTCGCTTGACGCTGCTG”: the binding signal is 11.8 log fluorescence intensity.

Consider “GGAAATAGGCCCAGGGTAACACCGGAAGTGGGCTTAGTCTTGATTCGCTTGACGCTGCTG”, for which the binding signal is 12 log fluorescence intensity.

With “GCAAAAAGGCCCAGGGTAACACCGGAAGTGGGCTTAGTCTTGATTCGCTTGACGCTGCTG”, the binding signal is 11.9 log fluorescence intensity.

For the sequence “GAAAAAAGGCCCAGGGTAACACCGGAAGTGGGCTTAGTCTTGATTCGCTTGACGCTGCTG”, the binding signal was 12.1 log fluorescence intensity.

In the case of “CCGAAGTGTCGTAAACGTCGGATATCCGGTTCTTCTGTCTTGATTCGCTTGACGCTGCTG”, the binding signal was 12 log fluorescence intensity.

As for “GCTGCTGCGGTGCATACCCCAGCGGATGTGACCCCGGTCTTGATTCGCTTGACGCTGCTG”, the binding signal is 8.5 log fluorescence intensity.

For “GGAAAAAGCCCCAGGGTAACACCGGAAGTGGGCTTAGTCTTGATTCGCTTGACGCTGCTG”, the binding signal was 12.1 log fluorescence intensity.

Turning to “CGGAAGTGTCGTAAACGTCGGATTTCCGGTTCTTCTGTCTTGATTCGCTTGACGCTGCTG”, the binding signal was 12.5 log fluorescence intensity.

“GCTGCTGCGGTGCATACCCCACCGGATGTGTCCCCGGTCTTGATTCGCTTGACGCTGCTG”: the binding signal is 9.62 log fluorescence intensity.

Consider “CGGAAGAGTCGTAAACGTCGGATATCCGGTTCTTCTGTCTTGATTCGCTTGACGCTGCTG”, for which the binding signal was 11.8 log fluorescence intensity.

As to “TAAAGGGAAGACGGTTGTGGTAGTTCCGGGTATTAGGTCTTGATTCGCTTGACGCTGCTG”, the binding signal was 8.47 log fluorescence intensity.

For “CGGAATTGTCGTAAACGTCGGATATCCGGTTCTTCTGTCTTGATTCGCTTGACGCTGCTG”, the binding signal was 12.2 log fluorescence intensity.

Regarding “CTGGGACTTGACCCAACTCTGCCACGTGGGTCGCTTGTCTTGATTCGCTTGACGCTGCTG”, the binding signal was 8.36 log fluorescence intensity.

With “GGAAAAAGGCCCAGGTTAACACCGGAAGTGGGCTTAGTCTTGATTCGCTTGACGCTGCTG”, the binding signal was 12 log fluorescence intensity.

Turning to “CGGAAGTGTCGTAAACGTCTGATATCCGGTTCTTCTGTCTTGATTCGCTTGACGCTGCTG”, the binding signal was 11.8 log fluorescence intensity.

As to “GATTAATTTCCGCCCTTATTCGCACGTGCCATAACAGTCTTGATTCGCTTGACGCTGCTG”, the binding signal is 13.9 log fluorescence intensity.

Consider “GCTGCAGCGGTGCATACCCCACCGGATGTGACCCCGGTCTTGATTCGCTTGACGCTGCTG”, for which the binding signal is 10.4 log fluorescence intensity.

With “GGAAAAAGGCCCAGGGTAACACCGGAAGTGGGCATAGTCTTGATTCGCTTGACGCTGCTG”, the binding signal is 12 log fluorescence intensity.

As for “GGAAAAAGGCCCAGGGTAACACCGTAAGTGGGCTTAGTCTTGATTCGCTTGACGCTGCTG”, the binding signal is 8.34 log fluorescence intensity.

As to “TAAAGGTAAGACGGTTGTGGTAGTTCCGGGTATTAAGTCTTGATTCGCTTGACGCTGCTG”, the binding signal is 8.54 log fluorescence intensity.

As to “TCCGGCTACCAGCTTCACCCACTTCAGGCCTTGTAGGTCTTGATTCGCTTGACGCTGCTG”, the binding signal is 8.4 log fluorescence intensity.
